Assay outcomes from PubChem.
This is a sample that favours compounds with a hit; in the whole collection about 3.7% have one here.
ELG1 repair inh: inhibitors of ELG1-dependent DNA repair in HEK293T cells. Potency, µM (series often up to 46.1 µM), usual class: inhibitors. 2.3% of 330,000 active. AID 504467. HEK293T ELG1-luciferase reporter, luminescence, 16 h; DNA damage induced by 5-fluorouridine; also: nearly all actives have a fitted effect of over 55% in size
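HEK293T cells expressing luciferase-tagged ELG1 (2,000/well) received 5-Fluorouridine plus compound or DMSO for 16 hr at 37 °C. Luciferase was read by ONE-Glo luminescence after 30 min at room temperature.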
Nrf2 activator: Nrf2 pathway activation | 0.31% of 410,000 active | Potency, µM (highest dose often 46.1 µM), hits mostly activators | AID 624171 | AREc32 ARE-luciferase reporter (MCF7-derived line), luminescence, 24 h; also: nearly all actives have a fitted effect of over 65% in size
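Quantitative high-throughput format: AREc32 reporter cells, 1000 per well, received compound by pin transfer and were incubated 24 hr at 37 deg C, 5% CO2, before Steady-Glo luminescence detection.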
A549 tox: A549 cytotoxicity, counter-screen for Nrf2 inhibitors; Potency, µM (series often up to 46 µM), most hits filed as inhibitors; A549 ARE-Fluc cells, CellTiter-Fluor viability, 18-24 h; 0.16% of 390,000 active
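A549 ARE-Fluc cells in 5% FBS OPTI-MEM, 5000 cells/well, rested 2 h then exposed to compounds in concentration-response for 18-24 h at 37 °C. Viability by CellTiter-Fluor fluorescence (Ex 405/Em 525) after 30 min; luciferase luminescence (BugLite, 15 min, RT) read afterwards.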
Nrf2 block: blocks Nrf2 signaling | Potency, µM (series often up to 46 µM), most hits filed as inhibitors | AID 504444 | 2.1% of 360,000 active | A549 ARE-Fluc reporter, luciferase luminescence, 18-24 h; also: nearly all actives have a fitted effect of over 60% in size
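Nrf2 activity is the BugLite luminescence, read 15 min after reagent at room temperature, following CellTiter-Fluor cytotoxicity readout (30 min, 37C). Compound titrations were applied for 18-24 h to 5000 A549 ARE_Fluc cells/well in 5% FBS OPTI-MEM.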
Hits are given with their value; - = inactive; ? = inconclusive; . = no result given; ! = not active in a repeat; [ ] = remark or other dose. Calls follow the shape of the dose curve; as a rule, active = well fitted curve in the direction sought with a large enough effect; inconclusive = small, poorly fitted or top-dose-only effect, or another doubt; inactive = no such curve, though single readings can be large; an effect the other way counts as inactive or inconclusive.

SMILES	ELG1 repair inh	Nrf2 activator	A549 tox	Nrf2 block
CC1(C)Cc2c(sc3c2c(=N)n(Cc2ccco2)c(=O)n3Cc2ccc(Cl)cc2)CO1	5.8µM	-	-	?
Cc1[nH]nc2c1C1(C(=O)N(Cc3ccc(Cl)cc3)c3ccccc31)C(C#N)=C(N)O2 (configuration not stated)	-	-	-	20.6µM
Cc1cc(C)n2nc(CC#N)c(C#N)c2n1	-	-	-	?
O=C(NC(=S)NNC(=O)c1cnccn1)c1ccc(F)cc1	5.2µM	-	-	?
Cc1cc(F)ccc1S(=O)(=O)NCC(c1cccnc1)N1CCc2ccccc21 (configuration not stated)	?	-	-	-
O=C(N/N=C/c1cccn1-c1ccc([N+](=O)[O-])cc1)c1cccnc1	-	-	?	18.4µM
Cc1ccc(CN2CCN(C3CCN(C(=O)c4ccccc4)CC3)C(=O)C2=O)cc1	.	-	-	?
COc1ccc(OC)c(NC(=O)c2sc3ncnc(N4CCN(c5ccccn5)CC4)c3c2C)c1	2.6µM	-	-	-
C[C@@]12CCC=C[C@H]1[C@H](c1ccc(C(F)(F)F)cc1)N(Cc1ccccc1)C2=O	?	-	-	?
CS(=O)(=O)c1ccc(NC(=O)C2CCCN(C(=O)c3ccc(Cl)cc3)C2)cc1 (configuration not stated)	-	-	-	?
COc1ccc(OC)c(NC(=O)C(=O)NNC(=O)C23CC4CC(CC(C4)C2)C3)c1	29.1µM	-	-	-
CCOc1ccc(CCN2C(=O)C(=O)N([C@@H](CC(C)C)CN3CCC[C@H]3CN3C(=O)C(=O)NC[C@@H]3CC(C)C)C[C@@H]2Cc2ccc(O)cc2)cc1	.	-	.	.
Cc1ccc(NC(=O)c2cc(S(=O)(=O)N(C)C3CCCCC3)ccc2F)cc1C	.	-	-	.
O=C(CN(CCc1ccccc1)S(=O)(=O)c1ccc(Br)cc1)NCc1ccc(Cl)cc1	.	-	-	-
CCOC(=O)c1nn(-c2ccc(C)c(C)c2)c(=O)c(C#N)c1C	-	-	-	-
CC1C(=O)N(Cc2ccccc2F)c2ccccc2N1C(=O)c1c(F)cccc1F (configuration not stated)	?	-	-	?
COc1cccc(NC(=O)C2CCN(S(=O)(=O)c3ccc4c(c3)NC(=O)C(C)S4)CC2)c1 (configuration not stated)	-	-	-	?
Cc1ccc(S(=O)(=O)N2CCN(CCc3ccccc3)CC2)c(C)c1	?	-	-	18µM
O=C(C1CCN(c2ncnc3c2nc2n3CCCCC2)CC1)N1CCN(c2ccc(F)cc2)CC1	7.3µM	-	-	18µM!
CC(/C=N/n1c(-c2ccc(Cl)cc2)n[nH]c1=S)=C\c1ccco1	-	2.8µM	-	-
CO/N=C(/C(=O)N[C@@H]1C(=O)N2C(C(=O)O)=CCS[C@H]12)c1cnc(N)s1	-	.	.	.
CCCCN(CCCC)S(=O)(=O)c1ccc(NC(=O)c2cccs2)cc1	23.1µM	-	?	18.4µM
CCCCn1c(N)c(-c2nc3ccccc3s2)c2c([N+](=O)[O-])nn(CC)c(=O)c21	?	-	-	.
N#C/C(=C\c1cccc([N+](=O)[O-])c1)C(=O)NCc1cccnc1	21µM	-	-	-
O=c1[nH][nH]c(C(F)(F)F)c1/C=N/N1CCOCC1	-	-	-	-
SMILES	ELG1 repair inh	Nrf2 activator	A549 tox	Nrf2 block
COc1ccc(CCNC(=O)c2ccc(CNS(=O)(=O)c3cc(C)ccc3C)cc2)cc1OC	21µM	-	-	.
COc1ccc(OCc2nc(-c3ccc(-n4cccc4)cc3)no2)cc1	.	-	-	.
Cn1cc([N+](=O)[O-])c(C(=O)Nc2cc(Oc3ccccc3)cc([N+](=O)[O-])c2)n1	?	?	-	-
Cc1ccc(Cn2c(CO)cnc2SCC(=O)NCc2ccccc2Cl)cc1	.	-	-	.
CC(O)(c1cccc(F)c1)c1nc(-c2cnc3ccccc3c2)cs1 (configuration not stated)	.	-	.	.
Cc1cc2c(s1)c1cnn(Cc3ccc(F)cc3Cl)c(=O)c1n2C	.	.	-	-
CCOc1ccc(CN(C)C(=O)[C@H](Cc2ccccc2)NC(=O)OCc2ccccc2)cc1OC	?	-	?	21µM
C/C(=N\NC(=O)C1CC1)c1ccc(OC(F)F)cc1OC(F)F	-	-	-	-
COc1cccc(CCNC(=O)c2c(O)nc3cc(C)ccn3c2=O)c1	.	-	-	-
Cc1ccccc1OCC(=O)Nc1ccc2nc(SCC(=O)N3CCOCC3)sc2c1	.	-	-	?
CCN(CC)S(=O)(=O)c1ccc(C(=O)Nc2cc(C)cc(C)c2)cc1	-	-	-	?
Cc1cc(C)nc(NS(=O)(=O)c2ccc(NC(=O)c3cccs3)cc2)n1	-	-	-	.
O=C(Nc1cccnc1)c1ccc(Cl)c(S(=O)(=O)N2CCCCCC2)c1	21µM	-	-[1.84 µM]	15µM
CCOc1ccc(C2C(C(=O)Nc3ccccc3)=C(C)Nc3nc(-c4ccccc4)nn32)cc1OC (configuration not stated)	.	-	-	-
Cc1cc(C)n(-c2nc(SCCN(C)C)c3c4c(sc3n2)COC(C)(C)C4)n1	18.4µM	-	-	.
Cc1ccc(C(=O)c2ccccc2C(=O)OCC(=O)N2CC(C)CC(C)C2)cc1 (configuration not stated)	18.3µM	-	-	-
O=C(CSc1nc(Nc2ccccc2)nc(N2CCOCC2)n1)Nc1cccc([N+](=O)[O-])c1	21µM	-	?	?
O=c1c2oc3ccccc3c2ncn1Cc1ccc(Br)cc1	.	-	-	-
CCOc1ccc(Cl)cc1C1CC(=O)Nc2cc(OC)c(OC)c(OC)c21 (configuration not stated)	.	-	-	-
O=C(c1cc(-c2ccc(Br)cc2)n[nH]1)N1CCN(C(=O)c2ccccc2Br)CC1	?	-	-	25.9µM
CCOc1ccccc1C1C(C(=O)Nc2ccccc2)=C(C)Nc2nc(SCC(=O)c3ccc(C)cc3)nn21 (configuration not stated)	.	-	-	.
O=C(NNc1ccc(O)cc1)c1ccc(Br)cc1	5.8µM	-	?	?
Cn1ccnc1SCC(=O)Nc1cc(F)ccc1F	-	-	-	-
COc1ccc(OC)c2nc3c(C(=O)NCCN(C)C)cccc3nc12	.	-	16µM	5.8µM
COc1cccc(N2CCN(C(=O)C3CCCN(c4ncnc5c4nc4n5CCCCC4)C3)CC2)c1 (configuration not stated)	3.3µM	-	-	-
SMILES	ELG1 repair inh	Nrf2 activator	A549 tox	Nrf2 block
CCN(CC)S(=O)(=O)c1ccc(NC(=O)C2CCCN(C(=O)c3ccc(Cl)cc3)C2)cc1 (configuration not stated)	18µM	-	-	?
COCCCNC(=O)c1cnn(-c2ccc(F)cc2F)c1C1CCNCC1	.	-	-	?
O=C(NCCn1cc(SCc2ccccc2Cl)c2ccccc21)c1cccs1	.	-	-	16.4µM
c1coc(-c2ccnc(-n3cccc3)n2)c1	-	?	-	?
Cc1sc2ncn3ncnc3c2c1C	9.2µM	-	-	?
Cn1c(NCC2CCCCC2)nc2cc(-c3ccsc3)sc2c1=O	.	2µM	.	.
Cc1ccc(NC(=O)c2ccccc2NS(=O)(=O)c2ccc(Cl)s2)cc1	?	-	?	16µM
O=C(CCc1cn2ccccc2n1)NC1CCCc2c1cnn2-c1ccccc1F (configuration not stated)	-	-	-	-
